Many of the other results were omitted from the sample, so the strongest signals are more common in it than they were.
Experiments:
Experiment in all cases: glycan array binding signal (z-score within array); higher = stronger binding
Details in all cases: glycan notation: IUPAC condensed, linker removed
[1] = target: Fuc(a1-2)Gal(b1-3)GlcNAc(b1-3)[Neu5Ac(a2-6)Gal(b1-4)GlcNAc(b1-6)]Gal(b1-4)Glc
Procedure, shortened: (§1)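 Glycan array data came from 3228 arrays in the Consortium for Functional Glycomics database, and only arrays with an available protein sequence were kept. Glycan names were put into IUPAC-condensed notation, and columns mapping to the same glycan were averaged. The binding signal is a within-array Z-score, averaged across arrays of one protein sequence run at different concentrations or buffers and across linkers. A negative Z-score can be read as non-binding.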

[2] = target: Fuc(a1-2)Gal(b1-4)GlcNAc(b1-3)Gal(b1-4)GlcNAc(b1-2)Man(a1-3)[Fuc(a1-2)Gal(b1-4)GlcNAc(b1-3)Gal(b1-4)GlcNAc(b1-2)Man(a1-6)]Man(b1-4)GlcNAc(b1-4)GlcNAc
Procedure, shortened: as §1

[3] = target: Fuc(a1-2)Gal(b1-4)GlcNAc(b1-3)GalNAc
Procedure, shortened: as §1

[4] = target: Fuc(a1-2)Gal6S(b1-3)GlcNAc
Procedure, shortened: as §1

[5] = target: Fuc(a1-2)[Gal(a1-3)]Gal(b1-4)GlcNAc
Procedure, shortened: as §1

[6] = target: Fuc(a1-2)[Gal(a1-3)]Gal(b1-4)GlcNAc(b1-2)Man(a1-3)[Fuc(a1-2)[Gal(a1-3)]Gal(b1-4)GlcNAc(b1-2)Man(a1-6)]Man(b1-4)GlcNAc(b1-4)GlcNAc
Procedure, shortened: as §1

[7] = target: Fuc(a1-2)[GalNAc(a1-3)]Gal(b1-4)GlcNAc
Procedure, shortened: as §1

[8] = target: Fuc(a1-2)[GalNAc(a1-3)]Gal(b1-4)GlcNAc(b1-2)Man(a1-3)[Fuc(a1-2)[GalNAc(a1-3)]Gal(b1-4)GlcNAc(b1-2)Man(a1-6)]Man(b1-4)GlcNAc(b1-4)GlcNAc
Procedure, shortened: as §1

[9] = target: Fuc(a1-2)[GalNAc(a1-3)]Gal(b1-4)[Fuc(a1-3)]GlcNAc
Procedure, shortened: as §1

[10] = target: Fuc(a1-2)[GalNAc(a1-3)]Gal(b1-4)[Fuc(a1-3)]GlcNAc(b1-3)GalNAc
Procedure, shortened: as §1

[11] = target: Fuc(a1-3)[Gal(b1-4)]GlcNAc(b1-2)Man(a1-3)[Fuc(a1-3)[Gal(b1-4)]GlcNAc(b1-2)Man(a1-6)]Man(b1-4)GlcNAc(b1-4)GlcNAc
Procedure, shortened: as §1

Gal(a1-3)Gal = target: Gal(a1-3)Gal
Procedure, shortened: as §1

Gal(a1-4)Gal(b1-4)Glc = target: Gal(a1-4)Gal(b1-4)Glc
Procedure, shortened: as §1

Gal(b1-3)GalNAc = target: Gal(b1-3)GalNAc
Procedure, shortened: as §1

[12] = target: Gal(b1-3)GalNAc(b1-4)Gal(b1-4)Glc
Procedure, shortened: as §1

[13] = target: Gal(b1-3)GlcNAc(b1-3)Gal(b1-4)GlcNAc
Procedure, shortened: as §1

[14] = target: Gal(b1-3)GlcNAc(b1-3)Gal(b1-4)GlcNAc(b1-6)[Gal(b1-3)GlcNAc(b1-3)]Gal(b1-4)Glc
Procedure, shortened: as §1

[15] = target: Gal(b1-4)GlcNAc(b1-3)Gal(b1-4)GlcNAc(b1-2)Man(a1-3)[Gal(b1-4)GlcNAc(b1-3)Gal(b1-4)GlcNAc(b1-2)Man(a1-6)]Man(b1-4)GlcNAc(b1-4)[Fuc(a1-6)]GlcNAc
Procedure, shortened: as §1

[16] = target: Gal(b1-4)GlcNAc(b1-3)Gal(b1-4)GlcNAc(b1-2)[Gal(b1-4)GlcNAc(b1-3)Gal(b1-4)GlcNAc(b1-6)]Man(a1-6)[Gal(b1-4)GlcNAc(b1-3)Gal(b1-4)GlcNAc(b1-2)Man(a1-3)]Man(b1-4)GlcNAc(b1-4)GlcNAc
Procedure, shortened: as §1

[17] = target: Gal(b1-4)GlcNAc(b1-3)Gal(b1-4)GlcNAc(b1-3)Gal(b1-4)GlcNAc(b1-2)Man(a1-3)[Gal(b1-4)GlcNAc(b1-3)Gal(b1-4)GlcNAc(b1-3)Gal(b1-4)GlcNAc(b1-2)Man(a1-6)]Man(b1-4)GlcNAc(b1-4)[Fuc(a1-6)]GlcNAc
Procedure, shortened: as §1

[18] = target: Gal(b1-4)GlcNAc(b1-3)Gal(b1-4)GlcNAc(b1-3)Gal(b1-4)GlcNAc(b1-2)[Gal(b1-4)GlcNAc(b1-3)Gal(b1-4)GlcNAc(b1-3)Gal(b1-4)GlcNAc(b1-6)]Man(a1-6)[Gal(b1-4)GlcNAc(b1-3)Gal(b1-4)GlcNAc(b1-3)Gal(b1-4)GlcNAc(b1-2)Man(a1-3)]Man(b1-4)GlcNAc(b1-4)[Fuc(a1-6)]GlcNAc
Procedure, shortened: as §1

[19] = target: Gal(b1-4)GlcNAc(b1-3)Gal(b1-4)GlcNAc(b1-3)Gal(b1-4)GlcNAc(b1-3)Gal(b1-4)GlcNAc(b1-2)Man(a1-3)[Gal(b1-4)GlcNAc(b1-3)Gal(b1-4)GlcNAc(b1-3)Gal(b1-4)GlcNAc(b1-3)Gal(b1-4)GlcNAc(b1-2)Man(a1-6)]Man(b1-4)GlcNAc(b1-4)GlcNAc
Procedure, shortened: as §1

[20] = target: Gal(b1-4)GlcNAc(b1-3)Gal(b1-4)GlcNAc(b1-3)Gal(b1-4)GlcNAc(b1-3)Gal(b1-4)GlcNAc(b1-2)Man(a1-3)[Gal(b1-4)GlcNAc(b1-3)Gal(b1-4)GlcNAc(b1-3)Gal(b1-4)GlcNAc(b1-3)Gal(b1-4)GlcNAc(b1-2)Man(a1-6)]Man(b1-4)GlcNAc(b1-4)[Fuc(a1-6)]GlcNAc
Procedure, shortened: as §1

[21] = target: Gal(b1-4)GlcNAc(b1-3)Gal(b1-4)GlcNAc(b1-3)Gal(b1-4)GlcNAc(b1-3)Gal(b1-4)GlcNAc(b1-2)[Gal(b1-4)GlcNAc(b1-3)Gal(b1-4)GlcNAc(b1-3)Gal(b1-4)GlcNAc(b1-3)Gal(b1-4)GlcNAc(b1-6)]Man(a1-6)[Gal(b1-4)GlcNAc(b1-3)Gal(b1-4)GlcNAc(b1-3)Gal(b1-4)GlcNAc(b1-3)Gal(b1-4)GlcNAc(b1-2)Man(a1-3)]Man(b1-4)GlcNAc(b1-4)[Fuc(a1-6)]GlcNAc
Procedure, shortened: as §1

[22] = target: Gal(b1-4)GlcNAc(b1-3)Gal(b1-4)GlcNAc(b1-3)Gal(b1-4)GlcNAc(b1-3)Gal(b1-4)GlcNAc(b1-3)Gal(b1-4)GlcNAc(b1-2)Man(a1-3)[Gal(b1-4)GlcNAc(b1-3)Gal(b1-4)GlcNAc(b1-3)Gal(b1-4)GlcNAc(b1-3)Gal(b1-4)GlcNAc(b1-3)Gal(b1-4)GlcNAc(b1-2)Man(a1-6)]Man(b1-4)GlcNAc(b1-4)GlcNAc
Procedure, shortened: as §1

[23] = target: Gal(b1-4)GlcNAc(b1-3)Gal(b1-4)GlcNAc(b1-3)Gal(b1-4)GlcNAc(b1-3)Gal(b1-4)GlcNAc(b1-3)Gal(b1-4)GlcNAc(b1-2)[Gal(b1-4)GlcNAc(b1-3)Gal(b1-4)GlcNAc(b1-3)Gal(b1-4)GlcNAc(b1-3)Gal(b1-4)GlcNAc(b1-3)Gal(b1-4)GlcNAc(b1-6)]Man(a1-6)[Gal(b1-4)GlcNAc(b1-3)Gal(b1-4)GlcNAc(b1-3)Gal(b1-4)GlcNAc(b1-3)Gal(b1-4)GlcNAc(b1-3)Gal(b1-4)GlcNAc(b1-2)Man(a1-3)]Man(b1-4)GlcNAc(b1-4)[Fuc(a1-6)]GlcNAc
Procedure, shortened: as §1

[24] = target: Gal(b1-4)GlcNAc(b1-3)Gal(b1-4)GlcNAc(b1-6)[Gal(b1-3)]GalNAc
Procedure, shortened: as §1

[25] = target: Gal(b1-4)GlcNAc(b1-6)[Gal(b1-4)GlcNAc(b1-3)]GalNAc
Procedure, shortened: as §1

GalNAc(a1-3)Gal = target: GalNAc(a1-3)Gal
Procedure, shortened: as §1

[26] = target: GlcNAc(a1-6)Gal(b1-4)GlcNAc
Procedure, shortened: as §1

[27] = target: GlcNAc(b1-3)Gal(b1-4)GlcNAc(b1-2)Man(a1-3)[GlcNAc(b1-3)Gal(b1-4)GlcNAc(b1-2)Man(a1-6)]Man(b1-4)GlcNAc(b1-4)GlcNAc
Procedure, shortened: as §1

[28] = target: GlcNAc(b1-3)Gal(b1-4)GlcNAc(b1-3)Gal(b1-4)GlcNAc(b1-2)Man(a1-3)[GlcNAc(b1-3)Gal(b1-4)GlcNAc(b1-3)Gal(b1-4)GlcNAc(b1-2)Man(a1-6)]Man(b1-4)GlcNAc(b1-4)[Fuc(a1-6)]GlcNAc
Procedure, shortened: as §1

[29] = target: Man(a1-2)Man(a1-2)Man(a1-6)[Man(a1-3)]Man
Procedure, shortened: as §1

Man(a1-2)Man(a1-3)Man = target: Man(a1-2)Man(a1-3)Man
Procedure, shortened: as §1

[30] = target: Neu5Ac(a2-3)Gal(b1-3)GlcNAc6S
Procedure, shortened: as §1

[31] = target: Neu5Ac(a2-3)Gal(b1-4)GlcNAc(b1-2)Man(a1-3)[GlcNAc(b1-4)][Neu5Ac(a2-3)Gal(b1-4)GlcNAc(b1-2)Man(a1-6)]Man(b1-4)GlcNAc(b1-4)GlcNAc
Procedure, shortened: as §1

[32] = target: Neu5Ac(a2-3)Gal(b1-4)[Fuc(a1-3)]GlcNAc(b1-3)Gal(b1-4)GlcNAc
Procedure, shortened: as §1

[33] = target: Neu5Ac(a2-3)Gal(b1-4)[Fuc(a1-3)]GlcNAc(b1-3)Gal(b1-4)[Fuc(a1-3)]GlcNAc(b1-3)Gal(b1-4)[Fuc(a1-3)]GlcNAc
Procedure, shortened: as §1

[34] = target: Neu5Ac(a2-6)Gal(b1-4)GlcNAc(b1-2)Man(a1-6)Man(b1-4)GlcNAc(b1-4)GlcNAc
Procedure, shortened: as §1

[35] = target: Neu5Ac(a2-6)Gal(b1-4)GlcNAc(b1-3)Gal(b1-4)GlcNAc(b1-2)Man(a1-3)[Neu5Ac(a2-6)Gal(b1-4)GlcNAc(b1-3)Gal(b1-4)GlcNAc(b1-2)Man(a1-6)]GalNAc
Procedure, shortened: as §1

[36] = target: Neu5Ac(a2-6)Gal(b1-4)GlcNAc(b1-3)Gal(b1-4)GlcNAc(b1-3)Gal(b1-4)GlcNAc
Procedure, shortened: as §1

[37] = target: Neu5Ac(b2-6)Gal(b1-4)GlcNAc
Procedure, shortened: as §1

[38] = target: Neu5Gc(a2-3)Gal(b1-4)[Fuc(a1-3)]GlcNAc
Procedure, shortened: as §1

B1: DrGal9 (Danio rerio) (protein)
chain: MAFYQQPPYYNPRIPFSGPIQGGLQDGKSIIISGRVLPGANRFHVNLQCGSHSEANVALHFNPRYEDTDYVVNNSYLNRTWGSEERKYESPFAQGQTFTLQILVAQDKYKISTNGRHFMDYKHRIPFTQVDTVAVEGMVEVNSVAFQNPAGFIPPQAGYAPQYAVPPGCGFPAFPSAPNYTIPHKTVMNGGLHPGKNIVINGVVNPNAKSIIFNLCYRSGIAFHYNPRFDENVVVRNTNQMEKWGAEERFGGLPFHKGQPFQVTISCNPQHYNVFVNGKQEHTYKHRYTKLNDIDILEICGDLQLTSVQA
glycan array binding signal (z-score) [1]: -0.123 | glycan array binding signal (z-score) [2]: 3.83 | glycan array binding signal (z-score) [3]: -0.32 | glycan array binding signal (z-score) [4]: -0.391 | glycan array binding signal (z-score) [5]: 0.599 | glycan array binding signal (z-score) [6]: 3.36 | glycan array binding signal (z-score) [7]: -0.391 | glycan array binding signal (z-score) [8]: -0.329 | glycan array binding signal (z-score) [9]: -0.36 | glycan array binding signal (z-score) [10]: -0.336 | glycan array binding signal (z-score) [11]: -0.409 | glycan array binding signal (z-score) (Gal(a1-3)Gal): -0.376 | glycan array binding signal (z-score) (Gal(a1-4)Gal(b1-4)Glc): -0.356 | glycan array binding signal (z-score) (Gal(b1-3)GalNAc): -0.351 | glycan array binding signal (z-score) [12]: -0.117 | glycan array binding signal (z-score) [13]: -0.053 | glycan array binding signal (z-score) [14]: 1.3 | glycan array binding signal (z-score) [15]: 5.22 | glycan array binding signal (z-score) [16]: 0.373 | glycan array binding signal (z-score) [17]: 4.02 | glycan array binding signal (z-score) [18]: 4.33 | glycan array binding signal (z-score) [19]: 3.48 | glycan array binding signal (z-score) [20]: 3.44 | glycan array binding signal (z-score) [21]: 3.19 | glycan array binding signal (z-score) [22]: 3.05 | glycan array binding signal (z-score) [23]: 3.6 | glycan array binding signal (z-score) [24]: 0.054 | glycan array binding signal (z-score) [25]: -0.007 | glycan array binding signal (z-score) (GalNAc(a1-3)Gal): -0.402 | glycan array binding signal (z-score) [26]: -0.386 | glycan array binding signal (z-score) [27]: 1.73 | glycan array binding signal (z-score) [28]: 3.13 | glycan array binding signal (z-score) [29]: -0.361 | glycan array binding signal (z-score) (Man(a1-2)Man(a1-3)Man): -0.396 | glycan array binding signal (z-score) [30]: -0.144 | glycan array binding signal (z-score) [31]: 0.144 | glycan array binding signal (z-score) [32]: -0.356 | glycan array binding signal (z-score) [33]: -0.384 | glycan array binding signal (z-score) [34]: -0.399 | glycan array binding signal (z-score) [35]: 1.22 | glycan array binding signal (z-score) [36]: 0.598 | glycan array binding signal (z-score) [37]: -0.398 | glycan array binding signal (z-score) [38]: -0.351

Source: the supplement of paper PMC8728848
